100 molecules from PubChem BioAssay AID588342 (National Center for Advancing Translational Sciences (NCATS), 2011) can be followed below.

Hit rate of the full screen: of about 360,000 compounds, about 25,000 (6.9%) were called active. Roughly 9% stayed inconclusive and do not appear here. The call rests on the fitted dose curve; in most records, active means well fitted inhibition curve with a large enough effect; inconclusive means small, poorly fitted or top-dose-only effect; inactive means flat fitted curve, though single readings scatter. The entries come from a sample that favours actives as a whole. A call without a number means that no potency is given here.
Potency means the concentration at half of the fitted maximal effect.

Chain of Luciferin 4-monooxygenase (Photinus pyralis) (P08659 whole entry, looked up): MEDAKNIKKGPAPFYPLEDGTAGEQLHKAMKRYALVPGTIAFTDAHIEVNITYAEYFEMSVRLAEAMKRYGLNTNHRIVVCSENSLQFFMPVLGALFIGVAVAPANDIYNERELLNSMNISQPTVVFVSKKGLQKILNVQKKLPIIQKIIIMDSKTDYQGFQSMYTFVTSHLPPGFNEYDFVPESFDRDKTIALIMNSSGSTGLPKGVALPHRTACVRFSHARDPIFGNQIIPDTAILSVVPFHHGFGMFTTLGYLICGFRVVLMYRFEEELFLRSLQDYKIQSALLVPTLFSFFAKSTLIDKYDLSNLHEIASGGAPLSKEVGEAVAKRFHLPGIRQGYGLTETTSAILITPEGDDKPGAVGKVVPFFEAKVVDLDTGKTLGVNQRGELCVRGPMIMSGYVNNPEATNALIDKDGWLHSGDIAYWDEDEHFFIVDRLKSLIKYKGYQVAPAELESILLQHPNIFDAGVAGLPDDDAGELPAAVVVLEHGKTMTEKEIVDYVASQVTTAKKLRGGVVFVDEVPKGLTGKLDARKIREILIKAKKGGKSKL

This test concerns the target Luciferin 4-monooxygenase (Photinus pyralis) (UniProt P08659). Put plainly: qHTS profiling assay for firefly luciferase inhibitor/activator using purifed enzyme and Km concentrations of substrates (counterscreen for miR-21 project). Further: nearly all actives have a fitted effect of over 55% in size. The note with it: purified FLuc, luminescence inhibition; series mostly up to 57.5 µM. The method, boiled down: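 Biochemical qHTS of compounds, final roughly 60 µM downward over six points, against 10 nM purified firefly luciferase using Km concentrations of substrates (10 uM D-luciferin, 10 uM ATP) in Tris acetate pH 7.5 buffer; luminescence output.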
(In general: In qHTS, concentration-response curves come from the screen itself.)
For the molecule `O=C(CCc1nc2ccccc2c(=O)[nH]1)OCC(=O)c1cccc(Cl)c1`, the Potency entry was “inactive”. With `O=C(NNC(=S)NC1CC2CCC1C2)c1ccc(Cl)cc1` (stereo not given), the Potency result is “inactive”.

For the molecule `CCN(CC(=O)Nc1ccc(NC(C)=O)cc1)C(=O)CSC(=S)N1CCCC1`, the Potency result is “inactive”. On to `Cc1cc(/C=N/NC(=O)c2cccnc2)c(C)n1CC(C)C`, for which the Potency was 7.57 µM (active). For `COc1cc2c(=O)c(S(=O)(=O)c3ccc(C(C)C)cc3)cn(Cc3ccccc3C)c2cc1OC` the value was “inactive”; for `CCCOc1cccc(C(=O)NCCCNC(=O)c2cccnc2)c1`, “inactive”; for `Nc1nnnn1CC(=O)N/N=C/c1ccc(-c2cccc(Cl)c2)o1`, “inactive”. With `Cc1nn(CC(=O)N2CCN(c3cccc(C(F)(F)F)c3)CC2)c(=O)c2cc3sccc3n12`, the Potency entry was “inactive”. In the case of `O=C1C2C3C=CC(C3)C2C(=O)N1c1ccc(S(=O)(=O)Nc2nccs2)cc1` (stereo not given), the Potency entry is “inactive”. For `O=C(c1cc(-c2cccs2)on1)N1CCCCC1`, the Potency is 23.9 µM (active).

Consider `CC(OC(=O)c1ccc2ccccc2n1)C(=O)c1ccccc1` (stereo not given), for which the Potency is 0.953 µM (active). The entry for `CCOc1cc(CNC(=O)c2sc3ncnc(N(C)C4CCCCC4)c3c2C)ccc1OC` is “inactive”; for `COc1cc(CO)ccc1OCC(=O)Nc1cccc2ccccc12` it is 10.7 µM (active). For `CCNC(=O)c1ccc(OCC(=O)Nc2ccc(F)cc2)c(OC)c1`, the Potency result is “inactive”. `CSc1ccccc1NC(=O)c1cnc2sc(C)cn2c1=O`: the Potency was 5.36 µM (active).

As to `Cc1ccc(CN2CCCOCCS2(=O)=O)cc1`, the Potency entry is “inactive”. The entry for `Brc1cc(Br)c(Oc2cc(Br)c(Br)cc2Br)cc1Br` is “inactive”; for `CCc1ccc(Oc2coc3cc(O)ccc3c2=O)cc1` it is 23.9 µM (active); for `COc1ccc(C2(C)ON(c3ccccc3C(F)(F)F)C2=O)cc1` (stereo not given) it is “inactive”.

As for `CCCCC(=O)Nc1ccc(C(=O)Nc2cc(C(F)(F)F)ccc2Cl)cc1`, the Potency result is “inactive”. For `CC(=O)c1ccc(NC(=O)COc2ccccc2-c2nc(-c3ccccc3)no2)cc1` the value was “inactive”; for `CC1CCC(N2CC(=O)N(CCC3=CCCCC3)C(c3ccc(F)cc3)C2=O)CC1` (stereo not given), “inactive”. Turning to `CN(C)S(=O)(=O)c1ccc(C(=O)N(Cc2cccnc2)c2nc3c(F)cc(F)cc3s2)cc1`, the Potency entry is “inactive”. For `Cc1cc(C)c(SCCc2ccncc2)c(C)c1`, the Potency result is “inactive”.

Take `O=C(OCc1ccc(Br)cc1)c1cccc(-c2nnc(-c3ccccc3)o2)c1`: the Potency entry was “inactive”. Take `CCn1c(SCC(=O)NC2CCCC2)nnc1-c1ccoc1C`: the Potency result is “inactive”.

Regarding `O=C(Cc1ccc(F)cc1)N/N=C/c1ccc2c(c1)OCO2`, the Potency result is “inactive”. Turning to `O=C(c1cc(-c2ccc(Cl)cc2)on1)N1CCN(c2ccccc2)CC1`, the Potency is 10.7 µM (active). For `Cc1c(NC(=O)CSc2nnc(-c3cccnc3)n2N)c(=O)n(-c2ccccc2)n1C` the value was “inactive”. For `CC1CCCN(S(=O)(=O)c2ccc3[nH]c(=O)cc(C(=O)NCCc4ccc(Cl)cc4)c3c2)C1` (stereo not given) the value was “inactive”.

In the case of `Cc1ccc2sc(N(Cc3cccnc3)C(=O)C3COc4ccccc4O3)nc2c1C` (stereo not given), the Potency entry was “inactive”.

Turning to `C=C(C)C(=O)Nc1cccc(C(C)=O)c1`, the Potency result is “inactive”. Consider `O=C(OCC(=O)N1CCCC1)c1ccco1`, for which the Potency result is “inactive”.

As for `Cc1ccc(-n2c3nc(=O)[nH]c(=O)c-3cc3c(Cl)cccc32)cc1`, the Potency result is “inactive”.

On to `C=CCn1c(SCc2ccc(C(=O)NCCO)cc2)nc2ccccc2c1=O`, for which the Potency result is “inactive”. For `Fc1ccc(-c2csc(-c3ccc(C4SCCS4)cc3)n2)cc1F` the value was 10.7 µM (active); for `COc1ccc(NC(=O)CSc2nnc(-c3nnn(-c4ccc(F)cc4)c3C)o2)cc1`, “inactive”; for `O=C(CSc1nc2ccccc2nc1Cc1ccccc1)N1CCCCC1`, “inactive”.

Take `CCCOc1ccc(-c2nc(N)n[nH]2)cc1`: the Potency is 13.5 µM (active). For `Cc1cccc(C(=O)NCCc2nc3ccccc3n2Cc2ccccc2Cl)c1` the value was “inactive”; for `COc1ccc(-c2noc(-c3ccc(C)cc3)n2)cc1`, 1.51 µM (active). On to `CCOC(=O)c1c(C)oc2nc(C)nc(Nc3ccc(CC)cc3)c12`, for which the Potency entry is “inactive”. For `CCc1ccc(NC(=O)c2cc(S(=O)(=O)N3CCCC(C)C3)cn2C)cc1` (stereo not given) the value was “inactive”; for `Cc1ccc(NC(=O)C(Cc2ccccc2)NS(=O)(=O)c2ccc3c(c2)oc(=O)n3C)cc1C` (stereo not given), “inactive”. Consider `CCOC(=O)CCc1c(C)c(C#N)c2[nH]c3ccccc3n2c1=O`, for which the Potency entry was “inactive”. For the molecule `CC(=O)Oc1ccc(C)cc1N1C(=O)c2ccc(C(=O)O)cc2C1=O`, the Potency entry is “inactive”. As for `S=C(c1ccccc1)N1CCCC1`, the Potency entry is “inactive”. The entry for `COc1cccc(NC(=O)Nc2ccc3c(c2)N(C)C(=O)c2ccccc2S3)c1` is “inactive”; for `Cc1c(C(=O)OC(C)C)sc(NC(=O)c2cccnc2)c1C#N` it is 6.75 µM (active).

Regarding `O=C(O)/C=C\C(=O)Nc1ccc(OCc2ccccc2)cc1`, the Potency was 19 µM (active). As to `COc1cc(C(=O)OC2CCOC2=O)c([N+](=O)[O-])cc1OC` (stereo not given), the Potency entry was “inactive”. With `O=C(Nc1cccc(F)c1)NC1CCCCCCC1`, the Potency was 15.1 µM (active). For `c1ccc(CSCCc2ccncc2)cc1`, the Potency entry is “inactive”. On to `Cc1ccc(Cl)cc1NC(=O)CSc1nccn1C`, for which the Potency entry was “inactive”.

For `COC(=O)[C@@H](NC(=O)Nc1cc(Cl)ccc1C)C(C)C`, the Potency entry is “inactive”. As for `COc1ccc(-c2cn3cccnc3n2)cc1`, the Potency was 13.5 µM (active). For `CCCCCOC(=O)c1ccc(N2C(=O)C3C4C=CC(C4)C3C2=O)cc1` (stereo not given) the value was “inactive”; for `COc1cccc(NC(=O)c2csnn2)c1`, “inactive”; for `COc1ccc(OC)c(S(=O)(=O)Nc2cccc(-c3ccc4nncn4n3)c2)c1`, “inactive”. For `Cc1cc(Oc2ccc(Cl)cc2)nc(SCC(=O)c2ccccc2)n1` the value was “inactive”.

For `COc1cc2nc(SCC(=O)Nc3ccccc3F)n3nc(-c4ccccc4)nc3c2cc1OC`, the Potency entry is “inactive”. In the case of `COc1ccc([C@H]2CC(=O)C=C(/C=C/c3ccc(Cl)cc3)C2)cc1`, the Potency result is “inactive”.

Consider `COc1ccc(C(=O)Nc2ccc3c(c2)OCO3)cc1OC`, for which the Potency was 10.7 µM (active). Turning to `CN(C)C(=O)N1CCNCC1`, the Potency entry is “inactive”.

With `Cc1ccc(NC(=O)c2oc3ccccc3c2C)c([N+](=O)[O-])c1`, the Potency result was “inactive”. Consider `CCN(CC)C(=O)CS(=O)CC(=O)Nc1cc(OCCOC)c(Cl)cc1Cl` (stereo not given), for which the Potency result was “inactive”.

On to `CC(C)[C@H](NC(=O)OCc1ccccc1)C(=O)OCc1ccccc1`, for which the Potency entry was “inactive”. Turning to `Cc1cccc(NS(=O)(=O)c2cc(Cl)ccc2Cl)n1`, the Potency entry was “inactive”. In the case of `COc1ccc(C(=O)N/N=C(\C)CC(=O)Nc2ccc(Cl)cn2)cc1`, the Potency entry was “inactive”.

As to `CN(Cc1ccccc1)C(=O)COc1ccccc1`, the Potency is 9.53 µM (active). For `CC(OC(=O)/C=C/c1ccccc1)C(=O)NC1CCCCC1C` (stereo not given) the value was “inactive”; for `CSc1cccc(NC(=O)CN2C(=O)CCc3cc(S(=O)(=O)N4CCCCC4)ccc32)c1`, “inactive”. Regarding `Cc1cccc(-n2cnc(C(=O)Nc3cccnc3)c2)n1`, the Potency is 10.7 µM (active). For the molecule `O=C(CCOc1ccccc1)N(Cc1cccnc1)c1nc2ccc(Cl)cc2s1`, the Potency entry is “inactive”.

For `CCOc1ccccc1C(=O)Nc1ccc(S(=O)(=O)N2CCCCC2c2cccnc2)cc1` (stereo not given), the Potency entry is “inactive”.

In the case of `COc1ccc(NC(=O)C2C3CCC(O3)C2C(=O)O)cc1OC` (stereo not given), the Potency entry is “inactive”. The entry for `Cc1ccc(Cn2c(=O)n(CCCC(=O)NCc3ccccc3Cl)c(=O)c3ccccc32)cc1` is “inactive”; for `Cc1oc2ncnc(N3CCCCC3)c2c1C(=O)N1CCN(c2cccc(Cl)c2)CC1` it is “inactive”.

`COc1ccc(CNC(=O)COCc2cc(-c3cccs3)on2)cc1OC`: the Potency entry was “inactive”. `CCc1c(C)sc(NC(=O)C2c3ccccc3Oc3ccccc32)c1C(=O)OC(C)C`: the Potency entry is “inactive”. Turning to `O=C(CCc1nc(-c2ccccc2)no1)Nc1cccc(C(=O)NC2CC2)c1`, the Potency result was “inactive”. Consider `Cc1cccc(-n2ncc3c(N4CCc5ccccc54)ncnc32)c1`, for which the Potency is 0.536 µM (active). For `Cc1ccnc(NC(=O)CCCOc2ccccc2)c1`, the Potency entry was “inactive”. With `COc1ccc(CCNC(=O)CCCn2c(=O)c3ccccc3n(Cc3ccc(C)cc3)c2=O)cc1OC`, the Potency entry was “inactive”. Regarding `O=C(Nc1ccc(S(=O)(=O)N2CCCCC2)cc1)C1CCN(C(=O)c2ccc(F)cc2)CC1`, the Potency result is “inactive”. For `CC(C)CC(=O)Nc1ccc(Cc2ccncc2)cc1` the value was “inactive”; for `Cc1ccc(NC(=S)Nc2ncccc2C)c(C)c1`, 6.75 µM (active). For the molecule `CC1(C)CC(=O)C=C(c2cccc3c2Oc2ccccc2S3)C1`, the Potency result was “inactive”. On to `CCCCn1nc(C(=O)OCC(=O)Nc2sccc2C(N)=O)c2ccccc2c1=O`, for which the Potency result is “inactive”. On to `CCc1nc2ccccc2c(C(=O)OC2CCCCC2=O)c1C` (stereo not given), for which the Potency entry is “inactive”. On to `COc1ccc(CNC(=O)C(=O)N2CCC3(CC2)OCCN3S(=O)(=O)c2ccc(C)cc2)cc1`, for which the Potency result was “inactive”.

On to `Cc1cc2c(C)nc(N/N=C/c3ccccc3)nc2o1`, for which the Potency is 9.53 µM (active). Consider `N#C/C(=C\c1cccc(F)c1)c1nc(-c2cc3c(ccc4ccccc43)oc2=O)cs1`, for which the Potency result was “inactive”. On to `O=C(NCc1ccccn1)c1cc(-c2ccccc2Cl)on1`, for which the Potency was 10.7 µM (active). For the molecule `CS(=O)(=O)N1CCN(C(=O)c2cc3ccccc3oc2=O)CC1`, the Potency result is “inactive”. For `CCCc1cc(-c2n[nH]c(=S)n2CC)c2ccccc2n1` the value was “inactive”; for `O=C(/C=C/c1ccc(Cl)c([N+](=O)[O-])c1)c1cccnc1`, “inactive”; for `CCOC(=O)c1c(-c2ccc(C)cc2)csc1/N=C(\C)C1=C(O)c2ccccc2C1=O`, 2.69 µM (active).

Take `CC(=O)Oc1cccc(C(=O)Nc2ccccc2NC(=O)c2cccc(OC(C)=O)c2)c1`: the Potency entry is “inactive”. `COCCCNC(=O)CNC(=O)c1nn(-c2ccc(OC)cc2)c(=O)c2ccccc12`: the Potency entry was “inactive”.
